“And” between values parts separate entries of the source, which are not always exact repeats. Equal values may be shown once. Compounds without any hit were thinned out: in the full panel of roughly 79,000, 15% have a hit. A number with no mark means an inactive call. The source made the active and inactive calls. Cut-off read from the data, not from the text of the source: active = growth inhibition above about 70%; inactive = the rest.
Experiment: NCI Yeast Anticancer Drug Screen. Data for the sgs1 mgt1 strain (AID 161);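 note: 0% = growth of cultures given vehicle only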
Details: S. cerevisiae sgs1 mgt1 strain, at 5.0 µM (retest, dose inferred, filed as 0.5), active compounds read high
Description: Growth inhibition of yeast strains with defined genetic alterations is measured as a screen for potential anti-cancer activity. Selected strains with alterations in DNA damage repair or cell cycle control were exposed to compounds and growth inhibition was measured relative to vehicle treated controls. The strain used in this assay is sgs1 mgt1

Compound	growth inhibition
C[C@@H](O)[C@H]1/C=C/C=C\C(=O)O[C@@H]2C[C@H]3O[C@@H]4[C@@H]5OC5(C)CCC4(COC(=O)[C@H]4O[C@]4(C)[C@@H](O)CO1)[C@]2(C)[C@]31CO1 (stereo not given in full)	44%
CN1C(=O)C2(C)SSC1(C)C(=O)N2C	43%
CC1=CC2CC(C)=C(CC[C@]3(C)CC[C@H]([C@@H](C)C(=O)O)OO3)C(C)(C)C2CC1 (stereo not given in full)	69%
O=C(O)C(F)(F)C(F)(F)C(=O)O	-5%
CC12OOC(c3ccccc31)c1c2ccc2ccccc12 (stereo not given)	92% (active)
CC12C(=O)C=CCC1=CCC1C2CCC2(O)C(=O)OC3(C)C4CC5(C)C(COC16OC23C5C6=O)C(=O)O4 (stereo not given)	19%
c1ccc(C[As](c2ccccc2)c2ccccc2)cc1	99% (active)
CC(=O)CC(=O)Nc1c(C)[c]([Hg][O]C(C)=O)c(C)[c]([Hg][O]C(C)=O)[c]1[Hg][O]C(C)=O	57%
Cc1cc(N(CCCl)CCCl)ccc1C1N(Cc2ccc(N(CCCl)CCCl)cc2Cl)CCCN1Cc1ccc(N(CCCl)CCCl)cc1Cl	57%

Same assay, conditions: S. cerevisiae sgs1 mgt1 strain, at 50.0 µM (retest, dose inferred, filed as 5.0), active compounds read high

Compound	growth inhibition
C[C@@H](O)[C@H]1/C=C/C=C\C(=O)O[C@@H]2C[C@H]3O[C@@H]4[C@@H]5OC5(C)CCC4(COC(=O)[C@H]4O[C@]4(C)[C@@H](O)CO1)[C@]2(C)[C@]31CO1 (stereo not given in full)	96% (active)
CN1C(=O)C2(C)SSC1(C)C(=O)N2C	96% (active)
CC1=CC2CC(C)=C(CC[C@]3(C)CC[C@H]([C@@H](C)C(=O)O)OO3)C(C)(C)C2CC1 (stereo not given in full)	99% (active)
O=C(O)C(F)(F)C(F)(F)C(=O)O	-2%
CC12OOC(c3ccccc31)c1c2ccc2ccccc12 (stereo not given)	99% (active)
CC12C(=O)C=CCC1=CCC1C2CCC2(O)C(=O)OC3(C)C4CC5(C)C(COC16OC23C5C6=O)C(=O)O4 (stereo not given)	31%
c1ccc(C[As](c2ccccc2)c2ccccc2)cc1	36%
CC(=O)CC(=O)Nc1c(C)[c]([Hg][O]C(C)=O)c(C)[c]([Hg][O]C(C)=O)[c]1[Hg][O]C(C)=O	94% (active)
Cc1cc(N(CCCl)CCCl)ccc1C1N(Cc2ccc(N(CCCl)CCCl)cc2Cl)CCCN1Cc1ccc(N(CCCl)CCCl)cc1Cl	95% (active)

Same assay, conditions: S. cerevisiae sgs1 mgt1 strain, at 50.0 µM, active compounds read high

Compound	growth inhibition
C[C@@H](O)[C@H]1/C=C/C=C\C(=O)O[C@@H]2C[C@H]3O[C@@H]4[C@@H]5OC5(C)CCC4(COC(=O)[C@H]4O[C@]4(C)[C@@H](O)CO1)[C@]2(C)[C@]31CO1 (stereo not given in full)	92% (active)
CC[n+]1c(-c2ccccc2)c2cc(N)ccc2c2ccc(N)cc21 (tested in a mixture with another compound)	95% (active)
CN1C(=O)C2(C)SSC1(C)C(=O)N2C	97.5% (active)
COc1cc(C(CC(C)=O)c2cc3c(cc2OC(C)=O)OCO3)cc(OC)c1OC (stereo not given) (tested in a mixture with another compound)	17.2%
CC1(C)CN=C(Nc2ccc(F)c(F)c2)S1	12.1%
CCOP(=O)(OCC)/C(C#N)=C/c1cn(C)cn1	-5.95%
S=C=NCc1ccccc1	20.4%
CCC(Cl)COP(=O)(OCC(Cl)CC)O/C(C)=C(\C)OP(=S)(OCC(Cl)CC)OCC(Cl)CC (stereo not given)	93.8% (active)
[Br][Hg][CH]1CCC2CCCC1O2 (stereo not given)	99.5% (active)
COP(=O)(OC)C(=O)c1ccccc1	-7.8%
[Cu+2].[O-]c1ccc2ccccc2c1N=Nc1ccccc1.[O-]c1ccc2ccccc2c1N=Nc1ccccc1	-13.1%
CC1=CC2CC(C)=C(CC[C@]3(C)CC[C@H]([C@@H](C)C(=O)O)OO3)C(C)(C)C2CC1 (stereo not given in full)	93% (active)
Cc1c([N+](=O)[O-])cc(C(C)(C)C)c(O)c1[N+](=O)[O-]	72.2% (active)
CSCCC(N)C(=O)O (stereo not given)	-6% and -7.65%
O=C(O)C(F)(F)C(F)(F)C(=O)O	4.8%
[O-][n+]1c2ccccc2nn1-c1ccc(N(CCCl)CCCl)cc1	-2.05%
CC12OOC(c3ccccc31)c1c2ccc2ccccc12 (stereo not given)	90% (active)
C1=C/CCC2NC2C/C=C/CCC/1 (stereo not given)	-10.6%
CC12C(=O)C=CCC1=CCC1C2CCC2(O)C(=O)OC3(C)C4CC5(C)C(COC16OC23C5C6=O)C(=O)O4 (stereo not given)	54.4%
c1ccc(C[As](c2ccccc2)c2ccccc2)cc1	99.5% (active)
CC(=O)CC(=O)Nc1c(C)[c]([Hg][O]C(C)=O)c(C)[c]([Hg][O]C(C)=O)[c]1[Hg][O]C(C)=O	92.8% (active)
Cc1cc(N(CCCl)CCCl)ccc1C1N(Cc2ccc(N(CCCl)CCCl)cc2Cl)CCCN1Cc1ccc(N(CCCl)CCCl)cc1Cl	98.2% (active)

Reference: PubChem BioAssay (NCI)
